PubChem BioAssay (NCATS)
Several values for one entry are separate records, joined by “and”; a condition that tells them apart may be missing. Equal entries are not always repeated. A number with no mark means an inactive call. Results filed as inconclusive are left out. Entries that show only a call come without a potency. Activity calls are given as the source filed them. The call rests on the fitted dose curve; in most records, active means well fitted curve in the direction sought with a large enough effect; inconclusive means small, poorly fitted or top-dose-only effect, or another doubt; inactive means no such curve, though single readings can be large; an effect the other way counts as inactive or inconclusive.

How the values were obtained:
[1] = qHTS Assay for Identifying Gametocytocidal Compounds (AID 743244); further: potency means the concentration at half of the fitted maximal effect;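 on max response: actives lower the fluorescent signal which means gametocytes are killed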; details: P. falciparum 3D7 stage III-V gametocytes, alamarBlue, 72 h; max response: active compounds read low
Method in brief: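 Using 20,000 stage III–V 3D7 gametocytes per well, compounds were incubated 72 h under 37 °C/5% CO2. Viability was then assessed by 24 h alamarBlue reduction, measured fluorometrically at 525/598 nm.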

[2] = qHTS assay for measurement of the activity of small molecule inhibitors on Zika virus induced Caspase-3 activity in human iPSC derived neural progenitor cells (hNPCs) (AID 1224857); further: nearly all actives have a fitted effect of over 65% in size
Method in brief: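 After overnight (16–20 h) culture at 350 cells/well, hNPCs get compound, then ZIKV 2 FFU/cell one hour later. Six hours on, Caspase-Glo 3/7 is added and luminescence measured.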

[3] = qHTS assay for measurement of the activity of small molecule inhibitors on Zika virus induced Caspase-3 activity in human astrocytoma cells (AID 1224859)
Method in brief: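 Inhibition of Zika-induced caspase-3/7 activity: SNB-19 cells, 1 h compound pretreatment, ZIKV 2 FFU/cell for 6 h at 37 C, Caspase-Glo luminescence read-out.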

Row | SMILES | max response [1] | Potency [2] | outcome [3] | Potency [1]
1 | CCCCc1cc2ccccc2c(OCCN(C)C)n1 | -5.86% | inactive | inactive | –
2 | O=S(c1cc(Cl)cc(Cl)c1O)c1cc(Cl)cc(Cl)c1O | 11.4% | inactive | inactive | –
3 | COc1ccc(S(=O)(=O)N2c3ccc(Cl)cc3[C@@](O)(c3ccccc3Cl)[C@H]2C(=O)N2CCC[C@@H]2C(N)=O)cc1OC | 20.2% | inactive | inactive | –
4 | O=c1[nH]c(=O)n([C@H]2C[C@H](O)[C@@H](CO)O2)cc1F | 4.58% | inactive | inactive | –
5 | CN1CCC[C@@H]1CCO[C@](C)(c1ccccc1)c1ccc(Cl)cc1 | -0.809% | inactive | inactive | –
6 | CCN(CC)CCOc1ccc2c(c1)C(=O)c1cc(OCCN(CC)CC)ccc1-2 | – | inactive | inactive | 12.6 µM (active)
7 | COc1cc(C(=O)N2CCCCCCC2)cc(OC)c1OC | 12.8% | inactive | inactive | –
8 | CCC(C(=O)OCCOCCN(CC)CC)c1ccccc1 (stereo not given) | 6.25% | inactive | inactive | –
9 | CC(=O)Nc1ccc(CC(=O)O)cc1 | 7.88% | inactive | inactive | –
10 | CCCCC(CC)COC(=O)/C=C/c1ccc(OC)cc1 (stereo not given) | 11.8% | inactive | inactive | –
11 | NCCNC(=O)c1ccc(Cl)cn1 | -2.71% | inactive | inactive | –
12 | CCNC(=O)NCc1cccc(Cl)c1 | 8.55% | inactive | inactive | –
13 | COc1ccc(-c2cc(C(F)F)nn2-c2ccc(S(N)(=O)=O)cc2)cc1F | 25.1% | inactive | inactive | –
14 | OC[C@H]1O[C@@H](Oc2ccc(O)cc2)[C@H](O)[C@@H](O)[C@@H]1O | 0.374% | inactive | inactive | –
15 | O=C(c1ccc(F)cc1)C1CCN(CCn2c(=S)[nH]c3ccccc3c2=O)CC1 | -2.47% | inactive | inactive | –
16 | Cc1cccc(C)c1NC(=O)CN1CCCC1 | 20.5% | inactive | inactive | –
17 | CC(=O)OC[C@H]1O[C@@H](n2ncc(=O)[nH]c2=O)[C@H](OC(C)=O)[C@@H]1OC(C)=O | 13.3% | inactive | inactive | –
18 | COc1ccc2c(c1)c1c3n2CCN(C)C3=NCC1 | 18.4% | inactive | inactive | –

Row | SMILES | max response [1] | Potency [2] | outcome [3] | Potency [1]
19 | Cc1nc(-c2ccc(Cl)cc2)oc1COC(C)(C)C(=O)O | -2.69% | inactive | inactive | –
20 | CC(=O)O[C@]1(C(C)=O)CC[C@H]2[C@@H]3C=C(Cl)C4=CC(=O)CC[C@]4(C)[C@H]3CC[C@@]21C | -7.79% | inactive | inactive | –
21 | NCc1ccccc1Sc1ccccc1CO | -6.07% | inactive | inactive | –
22 | CNCCc1ccccn1 | -0.406% | inactive | inactive | –
23 | Cl/C(=C\n1cncn1)c1ccc(Cl)cc1Cl | -6.68% | inactive | inactive | –
24 | O=C(CCN1CCN2CCCC2C1)N1c2ccccc2Sc2ccc(Cl)cc21 (stereo not given) | – | inactive | inactive | 22.4 µM (active)
25 | CC[N+](C)(CC)CCOC(=O)C(O)(c1ccccc1)C1CCCCC1 (stereo not given) | -1.51% | inactive | inactive | –
26 | Cc1cc(-c2ccccc2)nnc1NCCN1CCOCC1 | -0.774% and -9.14% | inactive | inactive | –
27 | CC[C@H](c1ccc(O)cc1)[C@@H](CC)c1ccc(O)cc1 | 11.9% | inactive | inactive | –
28 | CCCCCCCCCCCCOCCOCCOCCOCCOCCOCCOCCOCCOCCO | 14.7% | inactive | inactive | –
29 | CCOC(=O)C(C#N)=C(c1ccccc1)c1ccccc1 | -6.54% | inactive | inactive | –
30 | CC(=O)O[C@]1(C(C)=O)CC[C@H]2[C@@H]3C=C(C)C4=CC(=O)CC[C@]4(C)[C@H]3CC[C@@]21C | 3.72% | inactive | inactive | –
31 | Oc1ccccc1C=NCc1ccccc1 | 0.984% | inactive | inactive | –
32 | Cc1ccc(-c2ncc(Cl)cc2-c2ccc(S(C)(=O)=O)cc2)cn1 | 12.8% | inactive | inactive | –
33 | OC1C(O)C(O)C(O)C(O)C1O (stereo not given) | 0.49% | inactive | inactive | –
34 | CC(=O)Oc1ccc(C)cc1 | -2.81% | inactive | inactive | –
35 | CC(C)CCCC(C)N (stereo not given) | 6.57% | inactive | inactive | –
